Screening data deposited in PubChem by National Center for Advancing Translational Sciences (NCATS).
The entries come from a sample that favours hits as a whole.
Mito fusion act: blocks mitochondrial division or promotes mitochondrial fusion; S. cerevisiae fusion-defective mutant growth rescue, CellTiterGlo 48 h; Potency, µM (series often up to 46.1 µM), for the others: top-dose growth rescue (activation), usual class: activators; actives 0.23% (n = 320,000); AID 485298; further: potency means the concentration at half of the fitted maximal effect; % of control where 0% means no effect; nearly all actives have a fitted effect of over 45% in size
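Luminescent cell viability in 1536-well qHTS format served as the measure of rescued growth in ts fusion-mutant S. cerevisiae cultured on non-fermentable YPEG for 48 hours at 37C.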
LDHA block: inhibitors of human lactate dehydrogenase A; actives 0.15% (n = 480,000); P00338; activity change, % (values are at about 110 or 230 µM); AID 1347041; purified LDHA, NADH/diaphorase-resazurin fluorescence; hits give low values; in the data active means activity change below about -30%; inconclusive means mostly about -25% to -30%;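 further: plate controls were DMSO wells for no effect and wells without enzyme for full effect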
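Resorufin fluorescence (ex540/em590), read at 0 and 20 min after diaphorase/resazurin addition, reports the NADH left after a 5 min room-temperature reaction of 2 nM human LDH5 with 0.06 mM NADH and 0.2 mM pyruvate.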
ClpP mod: qHTS Assay for Activators of ClpP. purified B. subtilis ClpP, FRET peptide cleavage, 20 min. Potency, µM (series often up to 57.5 µM), without a hit: at the top dose activity change, negative = active. actives 1.9% (n = 340,000); active means well fitted falling curve with a large enough effect; inconclusive means small, poorly fitted or top-dose-only effect; inactive means no such curve, though single readings can be large or run the other way; further: potency means the concentration at half of the fitted maximal effect; the source files actives as falling curves though it sought activators and does not explain the sign; nearly all actives have a fitted effect of over 65% in size
Target sequence (P80244 whole entry, looked up): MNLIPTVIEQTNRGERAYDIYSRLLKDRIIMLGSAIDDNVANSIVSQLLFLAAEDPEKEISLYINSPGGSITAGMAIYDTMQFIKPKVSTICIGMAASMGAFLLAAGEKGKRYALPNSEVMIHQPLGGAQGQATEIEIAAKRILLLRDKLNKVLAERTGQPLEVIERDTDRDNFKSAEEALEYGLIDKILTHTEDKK
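Buffer: 100 mM Tris/HCl pH8, 100 mM KCl, 0.05% low protease BSA, 2.5% glycerol, 0.01% Tween-20. ClpP 10 microg/mL final; 20 min RT; delta FRET normalized to ADEP and DMSO controls.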
ASM inhibitor: blocks human secretory acid sphingomyelinase; AID 504937; actives 0.006% (n = 340,000); Potency, µM (top dose mostly 57.5 µM), without a hit: top-dose activity change, negative = inhibition, usual class: inhibitors; P17405; placental ASM, HMU-PC fluorogenic substrate, 60 min; further: potency means the concentration at half of the fitted maximal effect
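qHTS format. ASM enzyme prepared from human placenta hydrolyses the fluorogenic substrate HMU-PC0 (9 uM final) over 60 min at 37 °C after a 10 min compound preincubation.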
RGS4 inh: human RGS4 inhibition; Transcreener GDP fluorescence polarization, RGS4-accelerated GTP hydrolysis; actives 0.039% (n = 390,000); AID 504845; Potency, µM (top dose mostly 114 µM), inactives show top-dose activity change, negative = inhibition, usual class: inhibitors; further: potency means the concentration at half of the fitted maximal effect; on the % scale 0 is the no-effect control and ±100 the full control effect; nearly all actives have a fitted effect of over 75% in size
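MLSMR compounds (23 nl, pin-transferred) preincubated 10 min at room temperature with a 500nM (2x) first reagent, then RGS4 at 900nM (2x) plus Transcreener GDP mix added; fluorescence polarization (620/688 nm) read before and after 90 min at 30 °C.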
mIDH1 inhibitor: inhibitors of human mutant IDH1 R132H; O75874; IDH1-R132H enzyme, NADPH consumption, diaphorase/resazurin fluorescence; Potency, µM (series often up to 76.6 µM), for the others: at the top dose activity change, negative = inhibition, actives largely listed as inhibitors; actives 0.093% (n = 390,000); AID 602179; further: potency means the concentration at half of the fitted maximal effect; on the % scale 0 is the no-effect control and ±100 the full control effect; nearly all actives have a fitted effect of over 65% in size
Target sequence (O75874 whole entry R132H, stated change not applied): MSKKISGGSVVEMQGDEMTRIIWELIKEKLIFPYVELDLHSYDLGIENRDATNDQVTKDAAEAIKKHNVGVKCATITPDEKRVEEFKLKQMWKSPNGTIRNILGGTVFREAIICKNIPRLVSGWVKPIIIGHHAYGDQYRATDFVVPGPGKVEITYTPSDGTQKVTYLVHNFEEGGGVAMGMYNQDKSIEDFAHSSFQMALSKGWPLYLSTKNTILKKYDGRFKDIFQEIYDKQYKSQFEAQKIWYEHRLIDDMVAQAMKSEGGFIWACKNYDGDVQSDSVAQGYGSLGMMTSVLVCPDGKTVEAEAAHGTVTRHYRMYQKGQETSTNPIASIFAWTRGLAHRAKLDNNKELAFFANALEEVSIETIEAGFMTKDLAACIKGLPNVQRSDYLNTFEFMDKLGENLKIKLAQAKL
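IDH1-R132H (0.5 ug/mL) preincubated 30 min with compound, then NADPH (0.016 mM) and alpha-KG (2 mM) added; 80 min at RT, pH 7.5. Remaining NADPH coupled via diaphorase/resazurin to fluorescence (540/590 nm); concentration-response curves normalized to no-enzyme control.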
Active calls of the source: *; i = inactive; ? = inconclusive; · = no result given; ! = a repeat was not active; [ ] = remark or other dose. Unless noted, the call rests on the fitted dose curve; in most records, active means well fitted curve in the direction sought with a large enough effect; inconclusive means small, poorly fitted or top-dose-only effect, or another doubt; inactive means no such curve, though single readings can be large; an effect the other way counts as inactive or inconclusive.

SMILES | Mito fusion act | LDHA block | ClpP mod | ASM inhibitor | RGS4 inh | mIDH1 inhibitor
CCCn1c(SCN2C(=O)c3ccccc3C2=O)nc2cc(Cl)ccc2c1=O | -1% | -3 | 25µM* | 0% | -32% | 2%
N#CCCN(C(=O)CSc1ccc2ccccc2n1)c1ccccc1 | · | 1 | · | · | · | ·
CCOC(CCNC(=O)CCC(=O)Nc1ccc2nc(N3CCN(C)CC3)cc(C)c2c1)OCC | 1% | -8 | · | 418% | 10% | 2%
N#Cc1cccnc1NCc1cccc(NC(=O)c2ccncc2)c1 | · | 8 | · | · | · | ·
Oc1ccc2c(-c3ccc(F)cc3)noc2c1 | · | -21 | · | · | · | ·
COc1cccc(CN2C(=O)C3(SCC(=O)N3c3ccc(F)cc3)c3ccccc32)c1 (stereo not drawn) | · | -2 | -2% | · | 13% | 9%
O=C(COc1ccccc1C(=O)O)Nc1ccc(SC(F)F)cc1 | 2% | 3 | · | 4% | 12% | -5%
CCCCCCOCCOc1ccccc1OCCOCCCCCC | · | 1 | · | · | · | ·
Cc1ccc(C(C)(C)c2ccc(C(=O)O)cc2)cc1 | · | -4 | · | · | · | ·
CN(CC(=O)Nc1ccccc1Cl)C(=O)CSC(=S)N1CCCC1 | -1% | -7 | -1% | · | -26% | 1%
CCCCCC1COC(c2ccc(O)cc2)OC1 (stereo not drawn) | · | -5 | · | · | · | ·
Cc1ccc(-n2nc(C)c3c(C)c(CCC(=O)Nc4ccc(CN5CCCC5)cc4)c(C)nc32)cc1 | 13% | -5 | · | -18% | 6% | -5%
CC(C(=O)N(C)Cc1ccccc1)N1CCN(C/C=C/c2ccccc2)CC1 (stereo not drawn) | -1% | -31* | · | 2% | -2% | 2%
O=C(CSc1nc(-c2ccccc2)c(-c2ccccc2)[nH]1)N1CCN(S(=O)(=O)c2ccccc2)CC1 | 0% | -7 | 28µM* | -8% | -30% | 0%
O=C(O)c1cccc(-n2cccc2/C=C2/NC(=O)N(c3cccc(Cl)c3)C2=O)c1 | 2% | -30*! | · | 19% | -21% | 3%
CCc1ccc(-c2nc(CSCC(=O)NCCCOC)c(C)o2)cc1 | · | -16 | · | · | · | ·
Cc1cc(C(=O)NCc2ccnc(N3CCOCC3)c2)on1 | · | -7 | · | · | · | ·
c1ccc(-c2cnc(SCCN3CCOCC3)n2CC2CCCO2)cc1 (stereo not drawn) | -1% | -32* | -6% | -1% | 19% | 0%
Cc1ccc(CNC(=O)c2sc3nc(-c4ccc(F)cc4)ccc3c2N)cc1 | · | -13 | -17% | · | -30% | 12%
CSc1ccc(NC(=O)C(C)N2CCN(C)CC2)cc1 (stereo not drawn) | 2% | -35* | 0% | 0% | -2% | 12%
Cc1ccc2nc(C)cc(C(=O)OC(C)C(=O)NCC(C)C)c2c1 (stereo not drawn) | · | -30* | · | · | · | ·
COC(=O)c1[nH]c2cccc(OC)c2c1NC(=O)CN1CCOCC1 | 8% | 1 | 18µM* | 2% | 25% | 1%
Cc1ccccc1Cn1c(CCNC(=O)C(C)C)nc2ccccc21 | · | 8 | · | · | · | ·
CC1(C)Cc2c(sc(NC(=O)c3ccco3)c2C(=O)O)CO1 | 1% | -34* | -4% | 4% | 6% | 7%
CCN(CC(=O)Nc1c(F)cccc1F)C(=O)c1cn2ccccc2n1 | -3% | -10 | ? | 4% | 28% | -2%
SMILES | Mito fusion act | LDHA block | ClpP mod | ASM inhibitor | RGS4 inh | mIDH1 inhibitor
O=c1c2ccccc2sn1-c1ccc(Cl)cc1 | · | -52* | 0% | · | · | 7%
CCc1ccc(-c2nc(-c3ccc4c(c3)CC(=O)N4C)cs2)cc1 | · | 4 | · | · | · | ·
COC(=O)c1ccccc1NC(=O)c1cc2sccc2n1C | 0% | 5 | 32µM* | -6% | -33% | 11%
CC(C)Cn1cc(C(=O)NCC2CCCO2)c2c3ccccc3n(C)c2c1=O (stereo not drawn) | -1% | 25 | 16µM* | 6% | -10% | 4%
Cn1c(SCC(=O)Nc2nccs2)nnc1-c1ccc(S(=O)(=O)N2CCCC2)cc1 | 0% | 7 | -3% | 0% | 1% | 10%
COc1cc2[nH]c(=O)n(CCC(=O)N3CCC(N4CCCCC4)CC3)c(=O)c2cc1OC | -1% | 5 | 32µM* | 10% | 1% | 5%
CCOc1ccccc1-c1nn2c(Cc3ccccc3)nnc2s1 | 2% | -3 | 25µM* | ? | -4% | -3%
O=C1CCNc2cc3ccccc3cc21 | 13% | 26 | 28µM* | i | -39% | 3%
O=c1[nH]c2cc3c(cc2cc1CN(Cc1ccccc1)Cc1nnnn1Cc1ccco1)OCCO3 | 1% | 10 | -16% | 25% | ? | -5%
N#Cc1c(-c2cccc(Cl)c2)[nH]c(=S)[nH]c1=O | 3% | -4 | · | 10% | -40% | -10%
Cc1ccc(-c2cnc(SCC(=O)Nc3ccc(F)cc3)o2)cc1C | · | -11 | · | · | · | ·
Cc1cc(Br)ccc1NC(=O)c1ccccc1-c1ccccc1 | 14µM* | 2 | 1% | -6% | -5% | 9%
Cc1ccc(S(=O)(=O)N(CC(=O)N/N=C/c2cccc3c2OCCO3)c2ccccc2F)cc1 | 0% | 10 | 22µM* | -17% | -30%[11.4 µM] | 7%
CCOc1ccc(NC(=O)Nc2nnc(CC)s2)cc1 | 2% | -9 | 28µM* | -3% | 2% | 8%
Cc1ccccc1-n1nnnc1SCc1ncc(-c2ccccc2)o1 | 1% | 3 | 32µM* | 1% | -10%[11.4 µM] | 3%
COc1ccc(CC(=O)Nc2sc3c(c2C(=O)Nc2ccc(C)cc2)CCCCC3)cc1 | · | 11 | -3% | · | ? | 13%
Cc1ccc(CNC(=O)c2sc3nc[nH]c(=O)c3c2C)cc1 | · | -8 | 5% | · | -1% | ·
Fc1ccc(-c2nnn(Cc3coc(-c4ccccc4)n3)n2)cc1 | · | -2 | · | · | · | ·
O=C(Cc1coc2cc3c(cc12)CCC3)NC1CCCCCCC1 | 16% | 3 | 1% | -6% | ? | 6%
COc1ccc(OCC(=O)Nc2ccc(C(=O)Nc3ccccc3C(=O)O)cc2)cc1 | -1% | -10 | 2% | 1% | -41% | 4%
Cc1ccc(C(C(=O)NC2CCCC2)N(Cc2ccc(F)cc2)C(=O)c2csnn2)o1 (stereo not drawn) | -5% | -18 | 39% | 0% | 7% | -3%
COCC(=O)N1C[C@H]2CON(C)[C@H]2C[C@H]1c1cccc(-c2ccccc2OC)c1 | · | -31* | -2% | · | · | 14%
CCCCCn1nc(C(=O)Nc2ccc(C)c(Cl)c2)c2ccccc2c1=O | · | 5 | · | · | · | ·
COc1ccc2oc(=O)c(C(=O)NCC3CCCO3)cc2c1 (stereo not drawn) | 3% | 1 | 28µM* | 401% | -6% | 3%
CC(C)(C)c1cc(=O)n2c(C#N)c(C#N)nc2[nH]1 | 3% | -5 | 28µM* | 13% | 20% | 8%
CCOC(=O)C(CCC#N)(NC(C)=O)C(=O)OCC | · | 1 | · | · | · | ·
CN(C)c1ccc(NC(=O)COC(=O)Cn2nnc3ccccc32)cc1 | -4% | -8 | 25µM* | 3% | ? | -1%
CCC12OC(=N)C(C#N)(C1C)C(C#N)(C#N)C(c1ccccc1)O2 (stereo not drawn) | -5% | -1 | 7.1µM* | i | -5% | 5%
